For 37 molecules, growth results are on record in PubChem BioAssay (NCI).

Structures are written as SMILES. Values joined by “and” are separate entries in the source; they are usually repeats but may differ in a detail not shown here. Equal entries are not always repeated. About 83,000 compounds went through this panel and 20% of them were active in at least one assay; those are over-represented in the sample as a whole.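 96-well plates, one dose, 48 hours. Percent growth reported; active if below 10.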 Active and inactive are the calls of the source.

The first assay relates to SK-MEL-2 melanoma. Put plainly: NCI-60 one-dose screen, 48 h (100 = growth as untreated, 0 = no growth, -100 = all killed). Particulars: 0.0025 µM. The method, then:
Growth inhibition of the SK-MEL-2 human tumor cell line is measured as a screen for anti-cancer activity. Cells are grown in 96 well plates and exposed to the test compound for 48 hours. Compounds are tested at a single concentration, which is 10^-5 M for most compounds. The reported endpoint is percent growth (GI% or GIPRCNT), where numbers from 0 - 100% represent growth inhibition, and numbers from -100% - 0 represent cell death. For example, a value of 40 represents 60% growth inhibition. A value of 0 means no net growth occurred over the course of the experiment. A value of -40 indicates 40% of cells at the beginning of the experiment died by the end of the experiment. A value of -100 means all cells are dead at the end of the experiment.
NCI-60 Human Tumor Cell Lines Screen was performed using the standard one-dose NCI protocol, which is described in more detail at https://dtp.cancer.gov/discovery_development/nci-60/default.htm.
Compounds with GIPRCNT values below 10 were considered active. Activity score was based on GIPRCNT using the following formula: […]
Score is 0 for GIPRCNT values of 100 or above, 50 for GIPRCNT values of 0, and 100 for GIPRCNT values of -100.
Regarding `COc1cccc2c1C(=O)c1c(O)c3c(c(O)c1C2=O)C[C@@](O)(C(=O)CO)C[C@@H]3OC1CC(N)C(O)C(C)O1` (stereo not given in full), the growth is 112% (inactive).

The same assay, now with this note: 1 µM.
For `COc1cccc2c1C(=O)c1c(O)c3c(c(O)c1C2=O)C[C@@](O)(C(=O)CO)C[C@@H]3OC1CC(N)C(O)C(C)O1` (stereo not given in full), the growth is 31.3% (inactive).

The same assay, now with this note: 2.5 µM.
Take `COc1cccc2c1C(=O)c1c(O)c3c(c(O)c1C2=O)C[C@@](O)(C(=O)CO)C[C@@H]3OC1CC(N)C(O)C(C)O1` (stereo not given in full): the growth was 75.1% (inactive).

Staying with this assay, now noted: 10 µM.
As for `COc1c(O)cc2oc3cc(O)c(CC=C(C)C)c(O)c3c(=O)c2c1CC=C(C)C`, the growth was 89.8% (inactive).
As for `COC(=O)C1=COC(C)C2C[n+]3ccc4c([nH]c5ccccc54)c3CC12` (stereo not given), the growth is 103% (inactive) and 85.1% (inactive).
Still for that read-out and setting: the same measure for `CCCCCCCCCCSC(=N)N`: 61.9% (inactive).
The same measure, in the same setting: the same measure for `CCCCCCCCCCCCCCCCCCOCC(COP(=O)([O-])OCC[N+](C)(C)C)OC` (stereo not given): 101% (inactive).
For `CN(C)C(=S)SC(=S)N(C)C`, the growth was 107% (inactive) and 93.2% (inactive).
On the same count and under the same terms, for `Cc1cc(O)c(C(C)C)cc1Cl` the value was 117% (inactive); for `Nc1c2ccccc2nc2ccccc12`, -33.8% (active) and 33.6% (inactive) and 51.8% (inactive); for `CC[N+](CC)=c1ccc2nc3c(cc(N)c4ccccc43)oc-2c1`, -75.1% (active).
With `COC(=O)C1C(O)C(C)C(O)C(C)C=C(C)C2=C3C(=C(C)C(=O)c4c(O)c(c(C)c(OC(C)=O)c43)NC(=O)C(C)=C/C=C\C(C)C(O)C(C)C1O)OCO2` (stereo not given), the growth was 26.5% (inactive).
Same read-out and setting: for `NC1=C(Cl)C(=O)c2ccccc2C1=O` the value was 51.9% (inactive); for `O=C1C=CC(=CC=C2C=CN(CCCCCCCCCCCO)C=C2)C=C1`, 33.5% (inactive).
As to `O=C(O)COc1ccc(OCC(=O)O)cc1`, the growth was 64.9% (inactive).
On the same count and under the same terms, for `O=C1NC(=O)c2cc([N+](=O)[O-])ccc21` the value was 107% (inactive); for `CCCCCCCCCCCCSC(=NC)NC`, 79.2% (inactive) and 95.8% (inactive); for `CN1CCN(CCCN2c3ccccc3Sc3ccc(C(F)(F)F)cc32)CC1`, 88.1% (inactive).
With `CCO/C=C1\SC(=S)N(c2cccc(O)c2)C1=O`, the growth was 87.4% (inactive).
Consider `Clc1ccc(/C=C/c2ccccn2)c(Cl)c1`, for which the growth was 107% (inactive).
`CC(=O)Nc1cc(C)ccc1C`: the growth is 101% (inactive).
In the case of `NC(=O)SCC(=O)NNc1ccccc1`, the growth is 87.5% (inactive).
In the case of `O=C(C(=Cc1ccccc1)C(=O)c1ccccc1)c1ccccc1`, the growth was 90% (inactive) and 83.2% (inactive).
Same read-out and setting: the same measure for `CC(=O)OCC(OC(C)=O)C(OC(C)=O)C(OC(C)=O)C(OC(C)=O)C(/C=N/Nc1ccccc1)=N/Nc1ccccc1` (stereo not given): 84.3% (inactive); for `CCN1/C(=C/C=C/C=C/c2sc3ccccc3[n+]2CC)Sc2ccccc21`: -59.1% (active).
As to `N=S(c1ccccc1[N+](=O)[O-])c1ccccc1[N+](=O)[O-]`, the growth was 89.2% (inactive).
On the same count and under the same terms, the same measure for `CO[C@H](C(=O)[C@@H](O)[C@@H](C)O)[C@@H]1Cc2cc3cc(OC4CC(OC5CC(O)C(O)C(C)O5)C(O)C(C)O4)c(C)c(O)c3c(O)c2C(=O)[C@H]1OC1CC(OC2CC(OC3CC(C)(O)C(O)C(C)O3)C(O)C(C)O2)C(O)C(C)O1` (stereo not given in full): -43.9% (active); for `Clc1cc(Cl)c(Cl)nn1`: 99.9% (inactive).
Turning to `O=C(/C=C/c1ccccn1)c1ccccc1`, the growth is 79.3% (inactive).
Still for that read-out and setting: for `CCC(C)(C)c1cc(O)c(C(C)(C)CC)cc1O` the value was 24.4% (inactive); for `CCCC1CCC(=C2C(=O)CCC2=O)O1` (stereo not given), 116% (inactive) and 125% (inactive).
The same measure, in the same setting: for `O=C(Nc1ccc(C(=O)O)c(O)c1)c1ccccc1` the value was 113% (inactive) and 97.3% (inactive); for `Cc1nc(N=C(N)N)nc2ccc3ccccc3c12`, -19% (active); for `CC1=CC(C)=Nc2ccc(Cl)cc2N1`, 109% (inactive).
In the case of `OCC1OC(n2cnc3c(=S)nc[nH]c32)C(O)C1O` (stereo not given), the growth is 100% (inactive) and 57.6% (inactive).
Same read-out and setting: for `Nc1ccc2cc3ccc(N)cc3nc2c1` the value was -26.2% (active); for `COc1cccc2c1C(=O)c1c(O)c3c(c(O)c1C2=O)C[C@@](O)(C(=O)CO)C[C@@H]3OC1CC(N)C(O)C(C)O1` (stereo not given in full), -28.5% (active).
Still for that read-out and setting: for `Oc1ccc(N=Nc2ccccn2)c(O)c1` the value was 27.8% (inactive).
Same read-out and setting: the same measure for `NNc1ccc2ccccc2c1`: 101% (inactive) and 108% (inactive).
`CSC1SCC2C(=O)N(C)C(C(C)C)C(=O)OCC(NC(=O)c3cnc4ccccc4n3)C(=O)NC(C)C(=O)N(C)C1C(=O)N(C)C(C(C)C)C(=O)OCC(NC(=O)c1cnc3ccccc3n1)C(=O)NC(C)C(=O)N2C` (stereo not given): the growth is -28.3% (active).
